Source: PubChem BioAssay AID651558 (National Center for Advancing Translational Sciences (NCATS), 2012)
Hit rate of the full screen: of about 1,200 compounds, about 480 (40%) were called active. Another 29% or so got no clear call; they are omitted. The call rests on the fitted dose curve; in most records, active means well fitted inhibition curve with a large enough effect; inconclusive means small, poorly fitted or top-dose-only effect; inactive means no such curve, though single readings can be large or run the other way. This is one part of the list.

Experiment: qHTS Assay to Find Inhibitors of Chronic Active B-Cell Receptor Signaling: Hit Validation in Primary Screen; further: nearly all actives have a fitted effect of over 75% in size
Details: ABC-DLBCL IkB-luc/CBR ratio luminescence, 4 h; series mostly up to 46.1 µM
Outline: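 TMD8 ABC-DLBCL cells carrying doxycycline-inducible IkBa-green luciferase fusion and free red luciferase, 0.5% FBS, dosed 46 uM–3 nM with doxycycline for 4 h at 37C. Green/red luminescence ratio normalized to basal and 10 uM MG-132.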
Potency means the concentration at half of the fitted maximal effect.

Potency, active:
COc1cc2c(cc1OC)-c1cc(Nc3ccccc3)nc(=O)n1CC2 18.4 µM
CN(C)c1ccc(-c2nn3c(-c4ccccc4Cl)nnc3s2)cc1 2.91 µM
CCOC(=O)c1ccccc1NC(=O)Cn1c(-c2nonc2N)nc2ccccc21 2.31 µM
Cc1cc(C)n(-c2nc3ccccc3c(=O)n2OCC#N)n1 23.1 µM
CCN1C(=O)C(O)(C2COC(C)(C)CC2=O)c2cc(Br)ccc21 (centres undefined) 18.4 µM
Cc1ccc(S(=O)(=O)N(C)C[C@@H]2Oc3ccc(NC(=O)CCC(F)(F)F)cc3CC(=O)N([C@@H](C)CO)C[C@@H]2C)cc1 9.2 µM
CCCCC[C@H](O)/C=C/[C@@H]1[C@@H](C/C=C\CCCC(=O)OC)[C@@H](O)C[C@H]1O 0.103 µM
CCCCC[C@H](O)/C=C/[C@@H]1[C@@H](C/C=C\CCCC(=O)O)[C@@H](O)C[C@H]1O 2.91 µM
O=C(c1ccc(Br)cc1)c1cc([N+](=O)[O-])ccc1N1CCCCC1 2.31 µM
Cc1onc(-c2ccccc2)c1C(=O)Nc1cc(C(F)(F)F)ccc1N1CCOCC1 20.6 µM
COc1ccc(S(=O)(=O)N2c3ccccc3OCC2C)cc1 (centres undefined) 16.4 µM
Cc1ccc(CCC(=O)Nc2ncc(Cc3cccc(Cl)c3Cl)s2)o1 0.231 µM
COc1ccc2c(c1)C(C)=CC(C)(C)N2S(=O)(=O)c1ccc(Br)cc1 3.26 µM
Cc1ccc(NS(=O)(=O)c2cc(-c3n[nH]c(=O)c4ccccc34)ccc2C)cc1 18.4 µM
COc1cccc(C2NC(=S)NC(C)=C2C(=O)c2ccccc2)c1OC (centres undefined) 16.4 µM
COc1ccc(Nc2cc3n(c(=O)n2)CCc2cc(OC)c(OC)cc2-3)c(C)c1 5.17 µM
O=C(O)CCCN1C(=O)/C(=C\c2ccccc2OCc2ccccc2)SC1=S 7.31 µM
COc1cccc2sc(Nc3nnc(-c4ccccc4Cl)o3)nc12 8.2 µM

Potency, inactive:
Cc1ccc(Cl)cc1NC(=S)N/N=C/c1cccc2ccccc12
CCCCC(=O)NC(=S)Nc1nnn(CCC)n1
O=C(Nc1nnc(SCc2ccc(F)cc2)s1)c1ccccn1
Cc1csc(N/N=C/c2ccccn2)n1
O=C(Oc1ccc2ccc(OC(=O)N3CCOCC3)cc2c1)N1CCOCC1
COC(=O)c1cn(C(=O)c2ccc(OC)cc2)c2ccccc12
CCc1ccc(NC(=O)CSc2nc(=O)n(CCCN3CCOCC3)c3c2CCCC3)cc1
FC(F)(F)c1nnc2ccc(Cl)nn12
CC1=NN(C(N)=S)C(=O)C1N=Nc1cccc(C)c1 (centres undefined)
Cc1nn(C)cc1CNC(=O)COc1ccc(Cl)cc1Cl
Cc1ccc(N=Nc2c(C)[nH]n(C(N)=S)c2=O)cc1
